Source: paper PMC7862700, “An all-to-all approach to the identification of sequence-specific readers for epigenetic DNA modifications on cytosine”

Assays:
Experiment in all cases: DAPPL (digital affinity profiling via proximity ligation, sequencing); 10 mM Tris-HCl pH 7.5, 50 mM NaCl, 1 mM DTT, 4% glycerol, room temperature, 30 min; GST-TFs on glutathione beads, 16-mer random dsDNA library, 0.1% formaldehyde crosslink after washing; high values mean tight binding
FEV = biological target: T1, FEV (Homo sapiens, UniProt Q99581 1-238); details: protein: recombinant; tags: N-terminal GST; dsDNA, one strand shown
T1 sequence: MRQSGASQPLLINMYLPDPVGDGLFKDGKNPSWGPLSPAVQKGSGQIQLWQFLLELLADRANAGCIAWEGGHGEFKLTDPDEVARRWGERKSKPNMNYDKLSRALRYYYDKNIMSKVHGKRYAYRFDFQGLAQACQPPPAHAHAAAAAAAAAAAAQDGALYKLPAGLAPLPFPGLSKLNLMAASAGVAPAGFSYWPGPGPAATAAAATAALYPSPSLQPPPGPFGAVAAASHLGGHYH
Summary of the method: (§1)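 Beads coated with glutathione captured GST-fused human transcription factors that had been expressed in yeast, and the factors were then given DNA barcodes and pooled with a tag-only sample. The pools were incubated with 200 nmole of a random double-stranded 16-mer DNA library in Tris/NaCl/DTT/glycerol buffer for 30 min at room temperature, washed, crosslinked with 0.1% formaldehyde and proximity-ligated with BsaI/T4 ligase at 37 °C for 1 h. PCR amplification and Illumina NextSeq500 sequencing came last. Binding signal is each hexamer's read frequency for a factor divided by its frequency for the tag-only sample.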

ETV5 = ETV5 (Homo sapiens, UniProt P41161 1-510); details: protein: recombinant; tags: N-terminal GST; dsDNA, one strand shown
Summary of the method: as §1

HSF1 = HSF1 (Homo sapiens, UniProt Q00613 1-529); details: protein: recombinant; tags: N-terminal GST; chain copies: 3; dsDNA, one strand shown
Summary of the method: as §1

SPIC = biological target: T2, SPIC (Homo sapiens, UniProt Q8N5J4 1-248); details: protein: recombinant; tags: N-terminal GST; dsDNA, one strand shown
T2 sequence: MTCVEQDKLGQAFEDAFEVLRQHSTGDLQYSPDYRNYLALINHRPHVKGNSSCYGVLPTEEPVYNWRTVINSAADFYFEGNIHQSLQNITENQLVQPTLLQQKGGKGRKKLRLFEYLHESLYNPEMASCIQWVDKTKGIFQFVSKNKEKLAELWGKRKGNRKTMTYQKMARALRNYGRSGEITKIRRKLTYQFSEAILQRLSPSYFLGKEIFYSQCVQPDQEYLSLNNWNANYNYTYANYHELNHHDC
Summary of the method: as §1

ELF4 = ELF4 (Homo sapiens, UniProt Q99607 1-663); details: protein: recombinant; tags: N-terminal GST; dsDNA, one strand shown
Summary of the method: as §1

ELK4 = biological target: T3, ELK4 (Homo sapiens, UniProt P28324-2 1-405); details: protein: recombinant; tags: N-terminal GST; dsDNA, one strand shown
T3 sequence: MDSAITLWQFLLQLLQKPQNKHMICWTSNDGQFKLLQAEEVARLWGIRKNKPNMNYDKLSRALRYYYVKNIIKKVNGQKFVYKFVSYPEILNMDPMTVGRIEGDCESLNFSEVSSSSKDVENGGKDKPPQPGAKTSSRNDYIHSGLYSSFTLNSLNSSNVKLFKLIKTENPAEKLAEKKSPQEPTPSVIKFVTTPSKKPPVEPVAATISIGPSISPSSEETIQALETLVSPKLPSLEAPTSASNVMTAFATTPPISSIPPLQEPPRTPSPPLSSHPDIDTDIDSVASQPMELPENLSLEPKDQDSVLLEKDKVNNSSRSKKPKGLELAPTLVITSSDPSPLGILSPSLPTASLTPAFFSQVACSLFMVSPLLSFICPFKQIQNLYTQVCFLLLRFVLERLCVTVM
Summary of the method: as §1

ETV2 = biological target: T4, ETV2 (Homo sapiens, UniProt O00321 1-342); details: protein: recombinant; tags: N-terminal GST; dsDNA, one strand shown
T4 sequence: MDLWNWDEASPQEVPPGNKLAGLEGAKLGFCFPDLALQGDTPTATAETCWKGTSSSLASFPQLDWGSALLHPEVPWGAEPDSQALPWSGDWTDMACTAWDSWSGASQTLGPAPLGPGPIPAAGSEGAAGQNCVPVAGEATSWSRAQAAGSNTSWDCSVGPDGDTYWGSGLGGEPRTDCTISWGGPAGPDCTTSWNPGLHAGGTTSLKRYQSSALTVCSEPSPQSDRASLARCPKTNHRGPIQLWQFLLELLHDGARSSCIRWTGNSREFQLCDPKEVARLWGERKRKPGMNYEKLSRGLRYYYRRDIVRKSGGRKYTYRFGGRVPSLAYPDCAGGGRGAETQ
Summary of the method: as §1

ELF3 = biological target: T5, ELF3 (Homo sapiens, UniProt P78545 1-371); details: protein: recombinant; tags: N-terminal GST; dsDNA, one strand shown
T5 sequence: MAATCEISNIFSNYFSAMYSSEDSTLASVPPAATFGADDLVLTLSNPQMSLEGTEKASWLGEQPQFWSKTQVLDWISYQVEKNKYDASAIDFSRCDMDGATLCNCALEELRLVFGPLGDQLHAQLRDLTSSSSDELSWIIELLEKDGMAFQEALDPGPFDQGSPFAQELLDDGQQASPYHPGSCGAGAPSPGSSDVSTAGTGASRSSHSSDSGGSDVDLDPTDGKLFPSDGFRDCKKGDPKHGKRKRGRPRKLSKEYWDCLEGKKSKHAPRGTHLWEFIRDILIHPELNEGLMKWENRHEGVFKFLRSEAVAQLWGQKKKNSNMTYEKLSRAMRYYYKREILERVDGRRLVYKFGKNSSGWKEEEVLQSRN
Summary of the method: as §1

CRX = CRX (Homo sapiens, UniProt O43186 1-299); details: protein: recombinant; tags: N-terminal GST; dsDNA, one strand shown
Summary of the method: as §1

ETV1 = ETV1 (Homo sapiens, UniProt P50549 1-477); details: protein: recombinant; tags: N-terminal GST; dsDNA, one strand shown
Summary of the method: as §1

ERF = biological target: T6, ERF (Homo sapiens, UniProt P50548 1-548); details: protein: recombinant; tags: N-terminal GST; dsDNA, one strand shown
T6 sequence: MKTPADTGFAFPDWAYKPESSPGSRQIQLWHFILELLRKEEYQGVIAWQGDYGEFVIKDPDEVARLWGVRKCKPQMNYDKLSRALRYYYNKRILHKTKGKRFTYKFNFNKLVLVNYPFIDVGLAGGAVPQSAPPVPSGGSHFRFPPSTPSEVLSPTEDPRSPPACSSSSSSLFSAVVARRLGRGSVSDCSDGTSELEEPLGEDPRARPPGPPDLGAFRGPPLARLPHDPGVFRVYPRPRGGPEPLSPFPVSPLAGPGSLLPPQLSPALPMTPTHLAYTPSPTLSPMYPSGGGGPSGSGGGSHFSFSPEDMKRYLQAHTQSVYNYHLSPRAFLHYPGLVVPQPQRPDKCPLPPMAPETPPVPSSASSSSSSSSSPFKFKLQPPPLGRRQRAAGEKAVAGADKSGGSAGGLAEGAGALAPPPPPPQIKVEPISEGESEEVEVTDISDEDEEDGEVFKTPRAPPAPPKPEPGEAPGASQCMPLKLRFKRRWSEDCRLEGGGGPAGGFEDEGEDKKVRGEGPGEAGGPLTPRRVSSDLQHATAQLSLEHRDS
Summary of the method: as §1

ETV3L = biological target: T7, ETV3L (Homo sapiens, UniProt Q6ZN32 1-361); details: protein: recombinant; tags: N-terminal GST; dsDNA, one strand shown
T7 sequence: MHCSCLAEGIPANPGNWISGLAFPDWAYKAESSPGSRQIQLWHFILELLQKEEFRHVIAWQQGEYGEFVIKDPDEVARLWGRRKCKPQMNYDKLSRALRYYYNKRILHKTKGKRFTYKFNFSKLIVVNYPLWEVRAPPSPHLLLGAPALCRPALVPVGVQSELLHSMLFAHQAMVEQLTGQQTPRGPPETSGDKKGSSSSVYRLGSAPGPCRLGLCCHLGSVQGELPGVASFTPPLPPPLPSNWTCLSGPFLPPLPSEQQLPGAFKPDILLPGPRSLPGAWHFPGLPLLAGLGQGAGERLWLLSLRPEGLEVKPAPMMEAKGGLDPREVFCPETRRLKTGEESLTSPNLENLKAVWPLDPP
Summary of the method: as §1

ETS2 = biological target: T8, ETS2 (Homo sapiens, UniProt P15036 1-469); details: protein: recombinant; tags: N-terminal GST; dsDNA, one strand shown
T8 sequence: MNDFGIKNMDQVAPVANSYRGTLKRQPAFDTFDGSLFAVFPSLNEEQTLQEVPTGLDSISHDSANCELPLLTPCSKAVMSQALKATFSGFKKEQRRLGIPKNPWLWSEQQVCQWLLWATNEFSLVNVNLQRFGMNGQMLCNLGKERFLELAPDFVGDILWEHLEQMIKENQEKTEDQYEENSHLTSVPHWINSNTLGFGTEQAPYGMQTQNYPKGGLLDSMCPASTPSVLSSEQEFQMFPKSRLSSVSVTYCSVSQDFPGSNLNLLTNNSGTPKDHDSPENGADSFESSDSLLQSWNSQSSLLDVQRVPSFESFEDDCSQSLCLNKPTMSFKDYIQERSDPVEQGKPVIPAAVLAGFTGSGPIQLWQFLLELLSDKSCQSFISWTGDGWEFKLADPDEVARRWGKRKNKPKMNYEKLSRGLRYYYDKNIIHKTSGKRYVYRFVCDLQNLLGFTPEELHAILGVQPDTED
Summary of the method: as §1

SPDEF = biological target: T9, SPDEF (Homo sapiens, UniProt O95238 1-335); details: protein: recombinant; tags: N-terminal GST; dsDNA, one strand shown
T9 sequence: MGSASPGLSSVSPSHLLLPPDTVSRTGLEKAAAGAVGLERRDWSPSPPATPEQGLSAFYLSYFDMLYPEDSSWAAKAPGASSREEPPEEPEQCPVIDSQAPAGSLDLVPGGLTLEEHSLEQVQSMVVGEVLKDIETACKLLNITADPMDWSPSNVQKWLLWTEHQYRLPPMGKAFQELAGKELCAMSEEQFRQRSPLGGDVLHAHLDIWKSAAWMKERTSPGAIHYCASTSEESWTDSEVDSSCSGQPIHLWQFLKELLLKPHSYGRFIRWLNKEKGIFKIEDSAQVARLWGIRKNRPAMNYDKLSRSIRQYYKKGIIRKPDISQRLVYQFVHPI
Summary of the method: as §1

ETV7 = biological target: T10, ETV7 (Homo sapiens, UniProt Q9Y603 1-341); details: protein: recombinant; tags: N-terminal GST; dsDNA, one strand shown
T10 sequence: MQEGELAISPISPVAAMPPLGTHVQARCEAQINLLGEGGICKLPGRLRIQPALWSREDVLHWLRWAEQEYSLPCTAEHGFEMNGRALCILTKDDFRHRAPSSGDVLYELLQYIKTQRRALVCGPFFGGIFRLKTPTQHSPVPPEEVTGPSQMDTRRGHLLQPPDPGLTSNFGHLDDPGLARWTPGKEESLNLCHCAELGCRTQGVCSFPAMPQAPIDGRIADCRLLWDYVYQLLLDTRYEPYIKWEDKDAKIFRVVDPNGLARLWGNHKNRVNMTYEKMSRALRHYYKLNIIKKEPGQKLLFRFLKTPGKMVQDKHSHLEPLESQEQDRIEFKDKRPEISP
Summary of the method: as §1

ELF5 = biological target: T11, ELF5 (Homo sapiens, UniProt Q9UKW6-2 1-255); details: protein: recombinant; tags: N-terminal GST; dsDNA, one strand shown
T11 sequence: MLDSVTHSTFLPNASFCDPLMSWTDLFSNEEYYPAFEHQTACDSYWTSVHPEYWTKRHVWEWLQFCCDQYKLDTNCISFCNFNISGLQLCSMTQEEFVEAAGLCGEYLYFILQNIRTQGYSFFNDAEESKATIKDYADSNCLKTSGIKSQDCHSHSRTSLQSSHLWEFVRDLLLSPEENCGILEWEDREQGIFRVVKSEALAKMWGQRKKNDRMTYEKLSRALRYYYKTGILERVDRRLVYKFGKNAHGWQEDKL
Summary of the method: as §1

ETV3 = biological target: T12, ETV3 (Homo sapiens, UniProt P41162-2 1-143); details: protein: recombinant; tags: N-terminal GST; dsDNA, one strand shown
T12 sequence: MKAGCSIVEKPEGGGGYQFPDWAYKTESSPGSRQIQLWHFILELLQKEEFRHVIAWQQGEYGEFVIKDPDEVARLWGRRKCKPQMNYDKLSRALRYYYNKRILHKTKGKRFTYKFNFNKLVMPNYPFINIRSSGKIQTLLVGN
Summary of the method: as §1

ETV6 = ETV6 (Homo sapiens, UniProt P41212 1-452); details: protein: recombinant; tags: N-terminal GST; dsDNA, one strand shown
Summary of the method: as §1

Chain of ETV6 (P41212 whole entry): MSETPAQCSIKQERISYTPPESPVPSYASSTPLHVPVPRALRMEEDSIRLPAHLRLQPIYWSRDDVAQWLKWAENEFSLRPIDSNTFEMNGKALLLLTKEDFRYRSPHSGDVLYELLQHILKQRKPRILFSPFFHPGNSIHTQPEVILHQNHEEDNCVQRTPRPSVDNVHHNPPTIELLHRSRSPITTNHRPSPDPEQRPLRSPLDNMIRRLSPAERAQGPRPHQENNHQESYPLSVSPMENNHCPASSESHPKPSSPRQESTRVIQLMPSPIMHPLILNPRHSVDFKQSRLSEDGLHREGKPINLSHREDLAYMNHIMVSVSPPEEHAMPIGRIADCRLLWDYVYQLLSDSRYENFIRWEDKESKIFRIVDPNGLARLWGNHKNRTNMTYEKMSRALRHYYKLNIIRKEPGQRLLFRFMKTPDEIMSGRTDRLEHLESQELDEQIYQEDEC
Chain of CRX (O43186 whole entry): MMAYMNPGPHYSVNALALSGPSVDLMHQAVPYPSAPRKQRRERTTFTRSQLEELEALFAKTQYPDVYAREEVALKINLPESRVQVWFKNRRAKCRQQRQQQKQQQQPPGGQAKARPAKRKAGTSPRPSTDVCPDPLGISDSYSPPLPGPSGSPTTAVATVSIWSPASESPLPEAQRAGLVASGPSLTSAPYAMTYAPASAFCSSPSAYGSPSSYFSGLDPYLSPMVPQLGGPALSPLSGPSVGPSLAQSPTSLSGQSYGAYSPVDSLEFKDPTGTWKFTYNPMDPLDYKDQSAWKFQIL
Chain of ETV5 (P41161 whole entry): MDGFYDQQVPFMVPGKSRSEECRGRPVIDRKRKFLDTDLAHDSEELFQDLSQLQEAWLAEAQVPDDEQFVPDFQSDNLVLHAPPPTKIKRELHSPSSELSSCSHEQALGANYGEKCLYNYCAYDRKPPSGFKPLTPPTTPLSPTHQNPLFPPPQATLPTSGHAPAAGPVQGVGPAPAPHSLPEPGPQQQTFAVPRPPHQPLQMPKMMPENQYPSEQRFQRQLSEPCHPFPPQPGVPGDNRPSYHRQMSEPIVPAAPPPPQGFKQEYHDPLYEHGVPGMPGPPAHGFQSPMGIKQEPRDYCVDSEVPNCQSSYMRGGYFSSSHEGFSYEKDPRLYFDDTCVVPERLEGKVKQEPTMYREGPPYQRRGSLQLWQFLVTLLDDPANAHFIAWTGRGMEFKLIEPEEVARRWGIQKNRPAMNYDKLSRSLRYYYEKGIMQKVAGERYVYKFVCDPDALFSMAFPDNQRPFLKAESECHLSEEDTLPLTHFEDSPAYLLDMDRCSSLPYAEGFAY
Chain of ETV1 (P50549 whole entry): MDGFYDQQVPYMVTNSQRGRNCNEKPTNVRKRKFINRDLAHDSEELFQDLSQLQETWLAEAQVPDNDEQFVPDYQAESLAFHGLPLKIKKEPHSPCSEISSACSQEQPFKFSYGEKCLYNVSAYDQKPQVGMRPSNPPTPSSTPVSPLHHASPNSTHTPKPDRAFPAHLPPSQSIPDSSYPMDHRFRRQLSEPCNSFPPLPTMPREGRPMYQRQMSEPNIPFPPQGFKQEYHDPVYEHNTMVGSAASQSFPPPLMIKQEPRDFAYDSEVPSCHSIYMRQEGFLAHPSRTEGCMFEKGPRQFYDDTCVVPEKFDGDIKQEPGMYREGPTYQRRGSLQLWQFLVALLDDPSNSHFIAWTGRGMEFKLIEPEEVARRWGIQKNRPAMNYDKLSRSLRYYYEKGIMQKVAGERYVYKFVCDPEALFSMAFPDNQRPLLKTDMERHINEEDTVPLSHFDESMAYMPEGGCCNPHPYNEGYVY
Chain of HSF1 (Q00613 whole entry): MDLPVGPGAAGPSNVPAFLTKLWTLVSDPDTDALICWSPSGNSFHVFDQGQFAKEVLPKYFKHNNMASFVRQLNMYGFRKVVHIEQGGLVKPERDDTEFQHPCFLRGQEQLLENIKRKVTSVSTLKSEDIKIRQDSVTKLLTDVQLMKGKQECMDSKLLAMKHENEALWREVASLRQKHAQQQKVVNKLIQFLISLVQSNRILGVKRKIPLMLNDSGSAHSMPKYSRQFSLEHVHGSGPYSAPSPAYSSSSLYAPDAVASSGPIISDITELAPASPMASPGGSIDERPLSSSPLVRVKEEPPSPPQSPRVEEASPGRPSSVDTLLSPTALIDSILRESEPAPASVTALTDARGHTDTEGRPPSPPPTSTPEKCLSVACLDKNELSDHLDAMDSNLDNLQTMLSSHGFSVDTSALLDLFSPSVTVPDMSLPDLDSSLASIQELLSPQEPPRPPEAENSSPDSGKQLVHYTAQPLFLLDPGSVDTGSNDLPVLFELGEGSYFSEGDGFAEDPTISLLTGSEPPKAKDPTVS
Chain of ELF4 (Q99607 whole entry): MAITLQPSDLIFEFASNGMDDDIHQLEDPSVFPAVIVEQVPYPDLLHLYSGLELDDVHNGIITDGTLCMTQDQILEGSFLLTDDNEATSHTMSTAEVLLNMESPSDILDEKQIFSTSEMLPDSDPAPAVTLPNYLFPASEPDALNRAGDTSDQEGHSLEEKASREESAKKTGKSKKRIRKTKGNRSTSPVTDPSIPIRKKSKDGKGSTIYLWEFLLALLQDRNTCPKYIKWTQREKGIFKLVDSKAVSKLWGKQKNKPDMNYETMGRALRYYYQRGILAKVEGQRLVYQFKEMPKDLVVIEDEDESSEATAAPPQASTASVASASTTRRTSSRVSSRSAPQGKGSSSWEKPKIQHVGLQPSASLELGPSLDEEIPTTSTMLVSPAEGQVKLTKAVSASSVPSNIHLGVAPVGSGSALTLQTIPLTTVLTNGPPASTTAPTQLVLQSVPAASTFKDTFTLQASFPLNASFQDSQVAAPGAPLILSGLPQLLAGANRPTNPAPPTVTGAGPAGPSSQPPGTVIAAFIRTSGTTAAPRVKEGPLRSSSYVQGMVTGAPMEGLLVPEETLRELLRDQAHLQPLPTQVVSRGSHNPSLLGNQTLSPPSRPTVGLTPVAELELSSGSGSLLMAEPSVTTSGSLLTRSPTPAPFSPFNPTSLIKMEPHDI

Sequence: TGGAAT
- binding signal (FEV): 1.21 fold enrichment (6-mer frequency, TF over GST control)
- binding signal (ETV5): 1.22 fold enrichment (6-mer frequency, TF over GST control)
- binding signal (HSF1): 2.63 fold enrichment (6-mer frequency, TF over GST control)
- binding signal (SPIC): 1.22 fold enrichment (6-mer frequency, TF over GST control)
- binding signal (ELF4): 1.14 fold enrichment (6-mer frequency, TF over GST control)
- binding signal (ELK4): 1.21 fold enrichment (6-mer frequency, TF over GST control)
- binding signal (ETV2): 1.47 fold enrichment (6-mer frequency, TF over GST control)
- binding signal (ELF3): 1.21 fold enrichment (6-mer frequency, TF over GST control)
- binding signal (CRX): 1.77 fold enrichment (6-mer frequency, TF over GST control)
- binding signal (ETV1): 1.24 fold enrichment (6-mer frequency, TF over GST control)
- binding signal (ERF): 1.22 fold enrichment (6-mer frequency, TF over GST control)
- binding signal (ETV3L): 1.3 fold enrichment (6-mer frequency, TF over GST control)
- binding signal (ETS2): 1.3 fold enrichment (6-mer frequency, TF over GST control)
- binding signal (SPDEF): 1.28 fold enrichment (6-mer frequency, TF over GST control)
- binding signal (ETV7): 1.27 fold enrichment (6-mer frequency, TF over GST control)
- binding signal (ELF5): 1.18 fold enrichment (6-mer frequency, TF over GST control)
- binding signal (ETV3): 1.24 fold enrichment (6-mer frequency, TF over GST control)
- binding signal (ETV6): 1.15 fold enrichment (6-mer frequency, TF over GST control)
